This is an account of results in ChEMBL document CHEMBL1157539, “Thousands of chemical starting points for antimalarial lead identification” (Nature, 2010).

This assay has as its system Plasmodium falciparum. Briefly: GSK_TCMDC: Inhibition of Plasmodium falciparum 3D7 in whole red blood cells, using parasite LDH activity as an index of growth. Test compounds present at 2uM. It counts as functional.
The Inhibition is the percentage by which the read-out fell short of the control. In the case of `CC(=O)Nc1ccc(CN(Cc2ccc(F)cc2)Cc2cccc(Oc3ccccc3)c2)cc1`, the Inhibition came out at 88%. Regarding `CCCCCCN(C(=O)OCc1ccccc1)C1CCN(C(=O)OC(C)(C)C)CC1C(=O)OCC` (stereo not given), the Inhibition came to 96%. For `CC(C)NCc1ccc(-c2cccc(-c3nc4ccccc4[nH]3)c2)cc1.O=C(O)C(F)(F)F` the value was 100%; for `CC(C)(C)OC(=O)/C=C(\C(=O)OCc1ccc([N+](=O)[O-])cc1)c1csc(NC(c2ccccc2)(c2ccccc2)c2ccccc2)n1`, 96%; for `Cc1ccc(S(=O)(=O)NC(=N)NC(N)=O)cc1`, 94%.

In turn, `CCOC(=O)c1ccc(NC(=O)NNC(=O)c2ccc(CCN3CCC(c4nc(COCC(F)(F)F)c(-c5ccc(F)cc5)o4)CC3)cc2)cc1` returned an Inhibition of 100%.

Compound `CC1CCCN(C(=O)C(C)Nc2cc(Cl)ccc2N2CCOCC2)C1` (stereo not given) had an Inhibition of 100%. For `Cc1cc(=O)c(-c2ccc(Oc3ccc(C(F)(F)F)cc3)cc2)c(C)n1O` the value was 94%; for `COC(=O)C(c1ccc(NC(=O)[C@H](CC(C)C)NC(=O)OC(C)(C)C)cc1)c1ccc(NC(=O)[C@H](CC(C)C)NC(=O)OC(C)(C)C)cc1`, 94%; for `Cl.O=C(CNC1=NCCN1)Nc1ccc(NC(=O)Nc2ccc(NC(=O)CNC3=NCCN3)cc2)cc1`, 90%.

Compound `FC(F)(F)c1ccc2[nH]c(-c3cccc(-c4ccc(CNCC5CCCO5)cc4)c3)nc2c1.O=C(O)C(F)(F)F` (stereo not given) gave an Inhibition of 99%. `Cc1cc(N)nc2ccc(-c3ccc(CN)cc3)cc12`: the Inhibition is given as 100%. Take `COc1ccc(CC(=O)NC2CCN(c3ccnc4cc(Cl)ccc34)C2)cc1.O=C(O)C(F)(F)F` (stereo not given): the Inhibition was determined as 100%. `N#CN1CC[C@@H](NS(=O)(=O)Cc2ccc(Cl)c(Cl)c2)C1` had an Inhibition of 94%. Compound `COc1cccc(C(=O)NCCOc2ccccc2)c1Oc1ccccc1` returned an Inhibition of 98%. The compound `COc1ccc(C2CCN(CCCCNC(=O)c3ccc(NC(=O)c4ccc(Cl)cc4)cc3)CC2)c(C)c1.Cl` had an Inhibition of 98%.

`O=C(Nc1ccc(-c2nc3ccccc3[nH]2)cc1)C1CCCN(CC2CC2)C1` (stereo not given) returned an Inhibition of 89%.

Take `CCCCNc1cc(NCCCC)c2c(n1)[nH]c1ccccc12`: the Inhibition stood at 100%. In the case of `O=C(Nc1ccsc1)Nc1cccc(-c2ccc(-c3nc4cc(C(F)(F)F)ccc4[nH]3)cc2)c1`, the Inhibition stood at 99%. `CN1CCN(Cc2ccc(-c3ccc4c(Nc5ccc(F)cc5Cl)ccnc4c3)o2)CC1` registered an Inhibition of 100%.

In turn, `COC(=O)c1ccc2nc(-c3ccc(C(=O)NCc4ccc(Cl)c(Cl)c4)cc3)[nH]c2c1` displayed an Inhibition of 95%. `NC1=NC(c2ccccc2)(c2ccccc2)C(=O)N1CCCCc1ccccn1` returned an Inhibition of 94%. With `COc1ccc(CC(=O)Nc2ccc(Nc3nc(C)cc(N(C)C)n3)cc2)cc1`, the Inhibition is listed as 97%. As for `COc1cccc(OC)c1CN1CCC(N(C)CCCCCCCCN2CCC(OC(=O)Nc3ccccc3-c3ccccc3)CC2)CC1`, the Inhibition is reported as 99%. Turning to `CCOc1cc(Cc2cnc(N)nc2N)cc(OCC)c1OCC`, the Inhibition stood at 97%.

`CCc1cc(NC(=O)Nc2ccnc3ccccc23)ccc1OC.Cl` had an Inhibition of 85%. Take `Cc1n[nH]c2cc(Nc3ccnc(Nc4cccc(CN5CCOCC5)c4)n3)ccc12`: the Inhibition is recorded as 83%. `COc1ccc(-c2nc(NC(=O)CS(=O)(=O)c3ccc(F)cc3)sc2C)cc1` returned an Inhibition of 100%. Compound `Cc1cccc2nc(-c3ccc(-c4ccc(CN5CCN(c6cnccn6)CC5)cc4)s3)[nH]c12.O=C(O)C(F)(F)F` displayed an Inhibition of 94%. For `Cc1[nH]c(C)c(-c2ccc(OCc3cccc(C(F)(F)F)c3)nc2)c(=O)c1Br` the value was 99%; for `Cc1c(F)cc(C(=O)NC2CC2)cc1-c1ccc2c(cnn2S(=O)(=O)c2ccc(F)c(F)c2)c1`, 91%. `O=S(=O)(Nc1ccc(CCN2CCC(N3CCCCC3)CC2)cc1)c1ccccc1C(F)(F)F` gave an Inhibition of 95%.

Turning to `O=C(O)C(F)(F)F.Oc1ccc(CCNc2nc(NCc3ccccc3-c3ccc(C(F)(F)F)cc3)nc(N3CCCNCC3)n2)cc1`, the Inhibition is listed as 95%. In turn, `CC(=O)N/N=C/[C@H](CCc1ccccc1)NC(=O)[C@H](CC(C)C)NC(=O)c1cccc(OCCN2CCOCC2)c1` registered an Inhibition of 94%.

`COc1ccc(-c2ccc(NC(=O)c3ccc(C#N)cc3)cc2)cc1CN1CCCC1.O=C(O)C(F)(F)F` registered an Inhibition of 95%. In turn, `Cl.N#Cc1ccc(-c2ccc(C(=O)Nc3ccc4c(c3)CCN(C3CCC3)CC4)nc2)cn1` came in with an Inhibition of 85%. As for `COc1cc(Nc2nccc(N3CCC(NC(=O)c4cccc(NC(C)=O)c4)C3)n2)cc(OC)c1OC` (stereo not given), the Inhibition is listed as 98%. Turning to `O=C(Nc1cccc(CN2CCCN(Cc3ccccc3)CC2)c1)c1ccc(Cl)c(Cl)c1.O=C(O)C(F)(F)F`, the Inhibition came out at 95%. The compound `CC(C)(C)c1ccc(CNC(=O)/C=C/c2ccc(-c3nc4cc(C(C)(C)C)ccc4[nH]3)cc2)cc1` yielded an Inhibition of 100%. For `Cc1c(C(=O)C2CC2CN2CCC(N3CCCCC3)CC2)sc2ccccc12` (stereo not given) the value was 94%.
